This is a sample that favours compounds with a hit; in the whole collection about 1.5% have one here.
HDAC3 inh: HDAC3 deacetylase inhibitors, primary screen, biochemical, fluorescence, cell-free homogeneous | inhibition, % at 8.3 µM | Histone deacetylase 3 (Homo sapiens), O15379 | recombinant HDAC3, fluorogenic peptide/trypsin coupled | actives 0.15% (n = 320,000) | AID 2718, 2010; in the data active means inhibition above about 26%, passing the limit was not always enough
NALP1 inh: NALP1 inflammasome inhibitors in reconstituted yeast, colorimetric, S. cerevisiae, triplicate retest. S. cerevisiae NALP1/ASC/caspase-1 growth, X-gal OD620, 72 h. inhibition, % at 10 µM. actives 0.61% (n = 280,000); in the data active means inhibition mostly above about 24%, no sharp cut-off; inactive means mostly below about 32%
Efflux pump mplx: inhibitors of Candida efflux pumps in yeast, primary screen, S. cerevisiae, Nile Red, multiplex; S. cerevisiae Candida pump triplex; inhibition, % at 10 µM; actives 0.44% (n = 330,000);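 active means plate passing quality check with inhibition over a set limit, or well fluorescence over plate mean plus 4 SD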;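 further: Nile Red retained in pooled yeast measured as flow cytometry median fluorescence; higher means more Nile Red kept so more efflux inhibition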
NALP3 yeast inh: NALP3 inflammasome inhibitors in reconstituted yeast, primary screen, luminescence, uHTS; AID 2825, 2010; actives 0.39% (n = 330,000); Yeast reconstituted NLRP3/ASC/caspase-1, beta-gal luminescence, 24 h; inhibition, % at 10 µM;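 active means inhibition of 50% or more; inactive means inhibition below 50%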
GASC-1 inh: inhibitors of GASC-1 histone demethylase, primary screen, biochemical, fluorescence, DELFIA europium. Lysine-specific demethylase 4C (Homo sapiens), Q9H3R0. GST-JMJD2C(1-420) H3K9me3 demethylation. inhibition, % at 2.35 µM. actives 0.069% (n = 330,000). AID 2099, 2009;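 active means more than half of a compound's replicate wells show inhibition beyond 50%, single wells judged on their own value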;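 further: signal counts dimethyl H3K9 product captured on neutravidin plate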
Target sequence (Q9H3R0 1-420 limits assumed): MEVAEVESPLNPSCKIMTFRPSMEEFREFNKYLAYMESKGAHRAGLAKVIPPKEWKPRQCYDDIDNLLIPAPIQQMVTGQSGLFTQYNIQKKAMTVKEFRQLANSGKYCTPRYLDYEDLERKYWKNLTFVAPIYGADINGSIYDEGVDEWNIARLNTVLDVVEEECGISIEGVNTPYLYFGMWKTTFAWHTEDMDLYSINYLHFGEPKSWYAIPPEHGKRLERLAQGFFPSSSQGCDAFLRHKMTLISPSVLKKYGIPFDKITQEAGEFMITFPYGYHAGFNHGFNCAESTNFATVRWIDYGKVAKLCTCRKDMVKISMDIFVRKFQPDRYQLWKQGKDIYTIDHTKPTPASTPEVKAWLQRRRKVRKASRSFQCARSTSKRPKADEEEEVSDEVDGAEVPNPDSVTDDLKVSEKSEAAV
PolyA inhibitor: polyadenylation inhibitors in yeast reporter cells, primary screen, luminescence, S. cerevisiae. S. cerevisiae SKY197-pL101 polyadenylation reporter, beta-gal luminescence; efflux-impaired pdr1/pdr3 knockout yeast; score 100 = 6 SD above DMSO. activity score, % at 12 µM. actives 0.02% (n = 300,000);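 active means lowest replicate activity score at least 50, where 100 means six control SD above control mean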;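 further: yeast exposed to compound for 9 h at 30 °C; higher score means more reporter readthrough which indicates perturbed polyadenylation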
Yeast cmpd fluor: counter-screen for efflux pump inhibitors: compound fluorescence; shares compounds with Efflux pump mplx; S. cerevisiae AD/pABC3, flow cytometry; fluorescence ratio to DMSO, % at 10 µM; actives 4% (n = 1,700); AID 588517;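 active means fluorescence ratio to DMSO above its plate's cutoff, the plate mean ratio plus 5 SD, cut at about 210% in these data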;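 further: unstained yeast with no Nile Red so the signal is compound autofluorescence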
Mdr1 pump inh: inhibitors of Candida albicans Mdr1 efflux, confirmation, flow cytometry, singleplex, Cherry Pick1 set | shares compounds with Efflux pump mplx | S. cerevisiae AD/CaMDR1, Nile Red efflux | inhibition, % at 10 µM | actives 1% (n = 1,700) | AID 588518, 2011; in the data active means inhibition above about 26%;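 further: higher means more Nile Red retained so more efflux inhibition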
Cdr2 pump inh: inhibitors of Candida albicans Cdr2 efflux pump, confirmation, S. cerevisiae AD/CaCDR2, flow cytometry, cherry pick 1, singleplex. Nile Red retention ratio vs DMSO, % at 10 µM. Nile Red retention. shares compounds with Efflux pump mplx. actives 4% (n = 1,700); in the data active means Nile Red retention ratio vs DMSO above about 190%;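 further: higher ratio means more blocking of Cdr2 efflux of the dye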
CaCdr1 efflux inh: inhibitors of Candida albicans Cdr1 efflux pump, confirmation, S. cerevisiae AD/CaCDR1, flow cytometry, cherry pick 1, singleplex; shares compounds with Efflux pump mplx; actives 1% (n = 1,700); inhibition, % at 10 µM; AID 588522, 2011; Nile Red efflux;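 active means inhibition above the screen-wide mean plus twice its standard deviation, cut at about 32% in these data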
Each line names hits and unclear results; the compound was inactive in the other large screens (follow-up assays come after a bar, where shown).

S=C1SCN(Cc2ccccc2)CN1Cc1ccccc1	none (no result: HDAC3 inh, Efflux pump mplx)
CC1(C)OC(=O)C(=NNc2ccccc2)C(=O)O1	Efflux pump mplx 9.7 | Yeast cmpd fluor inactive | Mdr1 pump inh inactive | Cdr2 pump inh inactive | CaCdr1 efflux inh inactive
O=C(c1cc(-c2ccccn2)nc2ccc(Cl)cc12)N1CCN(CCc2ccccc2)CC1	none
Cc1c(Br)c([N+](=O)[O-])nn1CCCC(=O)NC(C)c1ccccc1 (centres undefined)	none
O=C(CSc1ccccc1F)NC(=O)c1ccccc1Br	none (no result: NALP1 inh, PolyA inhibitor)
O=C1c2ccccc2C(=O)N1CN(C(=O)COc1ccccc1)c1ccc(F)cc1	Efflux pump mplx 8.0 | Yeast cmpd fluor inactive | Mdr1 pump inh inactive | Cdr2 pump inh inactive | CaCdr1 efflux inh inactive
NS(=O)(=O)c1ccc(CCNC(=O)Nc2ccc(Cl)c(Cl)c2)cc1	Efflux pump mplx 1.4 | Yeast cmpd fluor inactive | Mdr1 pump inh inactive | Cdr2 pump inh inactive | CaCdr1 efflux inh inactive
O=C(O)c1ccc2c(c1)c1c3n2CCNC3CCC1 (centres undefined)	none
O=C(NCCCN1CCCCCC1)c1ccc(CS(=O)(=O)Cc2ccccc2F)o1	none (no result: HDAC3 inh, Efflux pump mplx, NALP3 yeast inh, GASC-1 inh, PolyA inhibitor)
CCN=C1SC(C(=O)Nc2cccc(C)c2)CC(=O)N1CC (centres undefined)	none
CN1CCN(CCOCCOc2ccc(Br)cc2Cl)CC1	none
CC(C)c1ccccc1-n1c(SCc2cc(=O)oc3ccc4ccccc4c23)nnc1-c1cccnc1	Efflux pump mplx 15 | Yeast cmpd fluor inactive | Mdr1 pump inh inactive | Cdr2 pump inh inactive | CaCdr1 efflux inh inactive
CSc1cccc(NC(=O)CCCn2c(=O)c3cccn3c3cccnc32)c1	none
CSc1ccccc1NC(=O)c1cc(-c2ccc3c(c2)OCO3)on1	Efflux pump mplx 1.6 | Yeast cmpd fluor inactive | Mdr1 pump inh inactive | Cdr2 pump inh inactive | CaCdr1 efflux inh inactive
CCOC(=O)c1cc(C#N)c(SC(C)C(=O)NC2CCCCC2)nc1C (centres undefined)	none (no result: NALP1 inh, PolyA inhibitor)
CN1CCN(c2ccc(C(=O)c3ccc(Br)cc3)cc2[N+](=O)[O-])CC1	Efflux pump mplx 33.2 | Yeast cmpd fluor inactive | Mdr1 pump inh inactive | Cdr2 pump inh inactive | CaCdr1 efflux inh inactive
CCOc1ccccc1NC(=O)C(=O)CC(=O)c1ccc(OC)cc1	none
CCC(NC(=O)c1cc(COc2ccc(OC)cc2Cl)on1)c1ccncc1 (centres undefined)	none | Yeast cmpd fluor inactive | Mdr1 pump inh inactive | Cdr2 pump inh inactive | CaCdr1 efflux inh inactive
O=C(NCc1cccc(Cl)c1)NC(=O)c1csc([N+](=O)[O-])c1	Efflux pump mplx 0.9 (no result: NALP1 inh) | Yeast cmpd fluor inactive | Mdr1 pump inh inactive | Cdr2 pump inh inactive | CaCdr1 efflux inh inactive
CCC(=O)N(Cc1ccc(C)cc1)Cc1cc2cc3c(cc2[nH]c1=O)OCO3	Efflux pump mplx 10.6 | Yeast cmpd fluor inactive | Mdr1 pump inh inactive | Cdr2 pump inh inactive | CaCdr1 efflux inh inactive
CC(C)(C)S(=O)(=O)c1ccsc1C(=O)O	Efflux pump mplx 14.2 | Yeast cmpd fluor inactive | Mdr1 pump inh inactive | Cdr2 pump inh inactive | CaCdr1 efflux inh inactive
O=C(CCC(=O)OCCCC(F)(F)C(F)(F)F)Nc1ccccc1	none
COc1ccc(NC(=O)Nc2cccc3c2O[C@H](CN(C)C(=O)Nc2ccccc2)[C@@H](C)CN([C@H](C)CO)C3=O)cc1	none (no result: NALP1 inh, PolyA inhibitor)
O=C(C(Cl)Cl)N1CCN(Cc2ccccc2)CC1	Efflux pump mplx 16.4 | Yeast cmpd fluor inactive | Mdr1 pump inh inactive | Cdr2 pump inh inactive | CaCdr1 efflux inh inactive
O=C1NN(c2ccccc2)C(=O)/C1=C/c1ccc(-c2ccc(C(=O)O)cc2)o1	none
Cc1nn(CC(=O)NC2CCC(C)CC2)c(C)c1[N+](=O)[O-] (centres undefined)	none (no result: NALP1 inh, PolyA inhibitor)
N#Cc1ncc(-c2ccc3c(c2)OCCOCCOCCOCCO3)nc1C#N	Efflux pump mplx 9.6 | Yeast cmpd fluor inactive | Mdr1 pump inh inactive | Cdr2 pump inh inactive | CaCdr1 efflux inh inactive
O=C(COC(=O)[C@@H]1CC(O)CN1S(=O)(=O)c1ccc2c(c1)OCCO2)NCc1ccc(F)cc1 (some centres undefined)	none
Cc1nc2ccccc2n1CCc1nc2c3ccccc3nc(SCC(=O)NCc3ccco3)n2n1	Efflux pump mplx 1.2 | Yeast cmpd fluor inactive | Mdr1 pump inh inactive | Cdr2 pump inh inactive | CaCdr1 efflux inh inactive
COc1cc(C(=O)OCC(=O)NCCN2C(=O)CSC2=O)ccc1OCc1c(C)noc1C	none (no result: HDAC3 inh)
Cc1ccccc1OCC(=O)Nc1sc2c(c1C#N)CC(C)(C)NC2(C)C	none
Cc1ccc2nccc(C(=O)N3CCCC(Nc4ccc(F)cc4)C3)c2c1 (centres undefined)	none
O=C(NCCCC1CCCC1)C1CCC(=O)N(Cc2ccc(Cl)cc2)C1 (centres undefined)	Efflux pump mplx 6.4 | Yeast cmpd fluor inactive | Mdr1 pump inh inactive | Cdr2 pump inh inactive | CaCdr1 efflux inh inactive
O=C(NCc1ccccc1F)C1CCCN1S(=O)(=O)c1ccc(F)cc1 (centres undefined)	none
O=C(CCSc1ccccc1)Nc1ccccc1C(=O)N1CCCC1	Efflux pump mplx 9.6 | Yeast cmpd fluor inactive | Mdr1 pump inh inactive | Cdr2 pump inh inactive | CaCdr1 efflux inh inactive
COc1ccc(S(=O)(=O)N2CCOC2CNC(=O)C(=O)NCc2ccccc2OC)cc1 (centres undefined)	Efflux pump mplx 1.1 | Yeast cmpd fluor inactive | Mdr1 pump inh inactive | Cdr2 pump inh inactive | CaCdr1 efflux inh inactive
